The results in this text go back to ChEMBL document CHEMBL1201862, “PubChem BioAssay data set” (2004).

Only a part of the results of these assays is listed, not drawn at random. Some results are limits rather than exact numbers.

In the experiment the target is T1, Protein RecA (Mycobacterium tuberculosis) (UniProt P9WHJ3).
T1 sequence (whole entry): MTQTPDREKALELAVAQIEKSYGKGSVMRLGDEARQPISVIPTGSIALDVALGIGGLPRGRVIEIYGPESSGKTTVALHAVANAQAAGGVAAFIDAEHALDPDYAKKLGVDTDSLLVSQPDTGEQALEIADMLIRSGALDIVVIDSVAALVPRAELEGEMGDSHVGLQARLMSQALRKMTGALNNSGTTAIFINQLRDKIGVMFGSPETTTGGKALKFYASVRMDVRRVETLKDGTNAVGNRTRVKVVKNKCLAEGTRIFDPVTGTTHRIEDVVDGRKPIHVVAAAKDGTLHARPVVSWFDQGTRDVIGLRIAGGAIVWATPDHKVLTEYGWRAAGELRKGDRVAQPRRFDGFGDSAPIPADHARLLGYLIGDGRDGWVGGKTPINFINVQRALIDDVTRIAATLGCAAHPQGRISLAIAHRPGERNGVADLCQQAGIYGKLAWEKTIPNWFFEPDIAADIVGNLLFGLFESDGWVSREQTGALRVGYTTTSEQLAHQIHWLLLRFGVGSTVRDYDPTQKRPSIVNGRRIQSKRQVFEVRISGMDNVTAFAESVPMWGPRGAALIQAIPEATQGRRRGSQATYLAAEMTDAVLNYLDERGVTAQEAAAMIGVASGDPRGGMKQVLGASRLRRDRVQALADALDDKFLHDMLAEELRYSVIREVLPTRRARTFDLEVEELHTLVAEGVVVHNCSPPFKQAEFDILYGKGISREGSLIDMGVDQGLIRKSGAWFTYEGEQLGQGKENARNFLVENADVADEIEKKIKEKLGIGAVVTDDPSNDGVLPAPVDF
Put plainly: M. tuberculosis H37Rv growth inhibition, dose response, strain H37Rv (AID 489010).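 Also: whole Mycobacterium tuberculosis cells grown in culture and not purified RecA protein.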 Type of experiment: functional.
Broadly, the IC90 is the concentration needed for an effect of 90%. With `Cc1cccc(Cn2nnc3c2C(=O)c2ccccc2C3=O)c1`, the 90% effect concentration (IC90) is 52.6 µM (active).

On to `Cc1ccccc1-n1ncc2c([N+](=O)[O-])cc([N+](=O)[O-])cc21`, for which the IC90 was 2.16 µM (active). Under `Cc1ccc(N(NC(=O)C(O)(c2ccccc2)c2ccccc2)C(=O)CCl)cc1` stands 27.4 µM (active); under `CN(C1=C(NC(=O)c2ccccc2)C(=O)c2ccccc2C1=O)C1CCS(=O)(=O)C1` (stereo not drawn), > 100 µM (active). Under `CC(NC(=O)COC(=O)c1cc(NS(=O)(=O)c2ccc(Cl)c([N+](=O)[O-])c2)ccc1O)C1CC2CCC1C2` (stereo not drawn) stands > 100 µM (active). Regarding `CN(C1=C(NC(=O)c2ccc(Cl)cc2)C(=O)c2ccccc2C1=O)c1ccccc1`, the IC90 was 16.7 µM (active). The figure for `Cc1ccc(-n2nnc3c(SCC(=O)NCC4CCCO4)ncnc32)cc1` (stereo not drawn) is > 100 µM (active); for `CCn1nc(/C=C/c2ccccc2)nc2c(=O)n(C)c(=O)nc1-2` it is 15.4 µM (active).

Consider `Cc1ccc(Sc2ccc(NC(=O)CCl)cc2)c(C)c1`, for which the IC90 is 66.3 µM (active). The figure for `COc1cccc(N(C(=O)CCl)C(C(=O)NCCc2ccccc2)c2cccs2)c1` (stereo not drawn) is 32 µM (active). Consider `O=C(CCl)N1c2ccccc2OCC1c1ccccc1` (stereo not drawn), for which the IC90 was 4.03 µM (active). Under `Cc1sc2ncnc(Sc3nnnn3-c3ccccc3)c2c1C` stands > 100 µM (active). In the case of `CC(=O)n1cc(N(C(=O)CCl)c2ccc(C)cc2)c2ccccc21`, the IC90 was 5.03 µM (active). Turning to `Cc1cc(C)cc(Cn2ncc(Cl)c(Cl)c2=O)c1`, the IC90 is 25.7 µM (active). The figure for `Cc1[nH]n(-c2ccccc2)c(=O)c1C(C[N+](=O)[O-])c1ccc(F)cc1` (stereo not drawn) is 32.8 µM (active). The figure for `O=C(OCn1ncc(Cl)c(Cl)c1=O)c1cccc(C(F)(F)F)c1` is > 100 µM (active). Under `O=C(CCl)N(c1ccc(Cl)cc1)c1c[nH]c2ccccc12` stands 4.5 µM (active); under `CN1C(=O)C(=C2CC(c3ccccc3)N(C(=O)CCl)N2)C(=O)N(C)C1=O` (stereo not drawn), > 100 µM (active); under `O=C(CCl)Nc1cn(-c2ccccc2)nc1-c1ccc(F)cc1`, 49.8 µM (active). Regarding `CSc1nnc(NC(=O)c2nc(S(=O)(=O)Cc3ccccc3F)ncc2Cl)s1`, the IC90 was > 100 µM (active).

Take `O=C1NC(=S)N(C2CCCCC2)C(=O)/C1=C/NNC(=O)c1ccccc1O`: the 90% effect concentration (IC90) is > 100 µM (active).

For `CC(C)(C)C1CCc2sc(C(=O)NNC(=O)CCl)cc2C1` (stereo not drawn), the IC90 was 33.3 µM (active). In the case of `Cc1cc(C)c(S(=O)(=O)/N=C2\C=C(Nc3ccc(C(=O)O)cc3)C(=O)c3ccccc32)c(C)c1`, the IC90 is > 100 µM (active).

`CC(=O)n1cc(N(C(=O)CCl)c2ccccc2)c2ccccc21`: the 90% effect concentration (IC90) is 5.8 µM (active). In the case of `O=C(NC1=C(NC2CCS(=O)(=O)C2)C(=O)c2ccccc2C1=O)c1ccccc1` (stereo not drawn), the IC90 is > 100 µM (active).

`Cc1ccc(CS(=O)(=O)c2ncc(Cl)c(C(=O)Nc3nnc(C(C)C)s3)n2)cc1`: the IC90 was > 100 µM (active). Consider `Clc1ccc(-n2nnnc2Sc2ncnc3sccc23)cc1`, for which the IC90 was 9.74 µM (active). For the compound `CC(=O)n1cc(N(C(=O)CCl)c2ccc([N+](=O)[O-])cc2)c2ccccc21`, the IC90 was 8.94 µM (active). On to `CC(C)(C)c1csc(Sc2ccc([N+](=O)[O-])cn2)n1`, for which the IC90 is > 100 µM (active).

With `Cc1ccc(C(=O)OCn2ncc(Cl)c(Cl)c2=O)cc1`, the IC90 is > 100 µM (active).

In the case of `O=C(NC1CCCCC1)C(c1cccnc1)N(C(=O)CCl)c1cccc(Cl)c1` (stereo not drawn), the IC90 was 28 µM (active). Take `Cc1nn(-c2ccccc2)c(Cl)c1CN(C(=O)CCl)c1cccc2ccccc12`: the IC90 is 35.5 µM (active).

On to `CCCCCCCCCCn1c2c(c(=N)c3c1CCC3)CCC2`, for which the IC90 is 3.39 µM (active).
